{"source": "PubChem BioAssay (Tox21)", "note": "Several values for one entry are separate records, joined by “and”; a condition that tells them apart may be missing. Equal entries are not always repeated. Results filed as inconclusive are left out. A call without a number means that no potency is given here. The source holds several records for some structures; these can differ, active in one and inactive in another. Activity calls are given as the source filed them. The call rests on the fitted dose curve; in most records, active means well fitted cell-killing curve with a large enough effect in the repeat runs; inconclusive means weak or mixed curves, or effect the other way; inactive means no such curve, though single readings can be large or run the other way. Potency means the concentration at half of the fitted maximal effect."}
{"assay": "Caspase-3/7 induction in CHO-K1 cells by small molecules, qHTS cell viability counter screen (AID 1346979); further: nearly all actives have a fitted effect of over 35% in size", "details": "CellTiter-Fluor fluorescence, 17 h; series mostly up to 92.4 µM", "source_text": "National Center for Advancing Translational Sciences [NCATS]\nNIH Chemical Genomics Center [NCGC]\nU.S. Environmental Protection Agency [EPA]\nNational Institutes of Environmental Health Sciences [NIEHS]\nNational Toxicology Program [NTP]\nU.S. Food and Drug Administration [FDA]\nApoptosis is a process of programmed cell death and plays a central role in the development of multicellular organisms. It is a highly regulated process and induces cell death by activating caspases, which are the members of cysteine aspartic acid-specific protease (caspase) family. Caspases involved in apoptosis are classified by their mechanism of action as initiator caspases (caspase-2, -8, -9 and -10) and executioner caspases (caspase-3, -6, and -7). Inhibition of apoptosis results in number of cancers, autoimmune diseases, inflammatory diseases and viral infection. To identify small molecule compounds that induce apoptosis, a homogeneous, luminescent Caspase-Glo 3/7 assay was used. Wild type CHO-K1 cells were used to screen Tox21 libraries for identifying caspase-3/7 activity inducers. Also cytotoxicity of the compounds was tested in parallel by measuring the cell viability using CellTiter-Fluor assay system in the same wells.\nTox21 Assay Protocol Summary:\nCHO-K1 cells were dispensed at 1,500 per well in 5uL of culture medium into white solid bottom 1536-well plates (Corning Life Sciences, Corning, NY) using a Multidrop Combi (Thermo Scientific, Waltham, MA) dispenser. The assay plates were incubated at 37 C and 5% CO2 for 5hr, and then 23nL of compounds dissolved in DMSO and positive control were transferred using a Pintool station (Wako, San Diego, CA). The assay plates were incubated at 37C and 5% CO2 for 17hr. For cytotoxicity read, after 16hr incubation at 37C, 1uL CellTiter-Fluor reagent (Promega Corporation, Madison, WI) was added to each well of the assay plates using Flying Reagent Dispenser (FRD, Aurora Discovery, San Diego, CA). After 1hr incubation at 37C and 5% CO2, the fluorescence signal was quantified using a ViewLux plate reader (PerkinElmer, Shelton, CT)."}
{"smiles": "CCCSP(=O)(OCC)SCCC", "Potency": "inactive"}
{"smiles": "CN(CCCC(O)c1cccnc1)N=O", "note": "(stereo not given)", "Potency": "inactive"}
{"smiles": "CCCCCCCCCBr", "Potency": "inactive"}
{"smiles": "Cc1ccc(C(=O)Cl)cc1", "Potency": "inactive"}
{"smiles": "ClCc1ccccc1CCl", "Potency": "61.1 µM (active)"}
{"smiles": "CCCCCCCCCC[N+](C)(C)CCCCCCCCCC", "Potency": "19.3 µM (active)"}
{"smiles": "Clc1ccc(COC(Cn2ccnc2)c2ccc(Cl)cc2Cl)cc1", "note": "(stereo not given)", "Potency": "22.7 µM (active) and 27.2 µM (active) and 23.7 µM (active)"}
{"smiles": "Clc1ccc(-c2ccccc2)cc1", "Potency": "inactive"}
{"smiles": "Oc1ccc2ccc3cccc4ccc1c2c34", "Potency": "inactive"}
{"smiles": "COc1cccc(C(=O)CCN[C@@H](C)[C@H](O)c2ccccc2)c1", "Potency": "26.6 µM (active)"}
{"smiles": "Oc1ccc(C(=C(Cl)Cl)c2ccc(O)cc2)cc1", "Potency": "61 µM (active)"}
{"smiles": "COP(=O)(OC)SCn1c(=O)oc2cc(Cl)cnc21", "Potency": "inactive"}
{"smiles": "O=C1c2ccccc2C(=O)C1C(=O)C(c1ccccc1)c1ccc(Cl)cc1", "note": "(stereo not given)", "Potency": "15.4 µM (active)"}
{"smiles": "CN(C)C1CSSSC1", "Potency": "inactive"}
{"smiles": "CC(=[OH+])/C=C(/C)[O-].CC(=[OH+])/C=C(\\C)[O-].CC(=[OH+])/C=C(\\C)[O-].[Al]", "Potency": "inactive"}
{"smiles": "Cc1cc(C)cc(OP(=O)(Oc2cc(C)cc(C)c2)Oc2cc(C)cc(C)c2)c1", "Potency": "inactive"}
{"smiles": "Cc1cc(C(F)(C(F)(F)F)C(F)(F)F)ccc1NC(=O)c1cccc(I)c1C(=O)NC(C)(C)CS(C)(=O)=O", "Potency": "inactive"}
{"smiles": "N#CCCSCCC#N", "Potency": "inactive"}
{"smiles": "N#CC(Cl)Cl", "Potency": "inactive"}
{"smiles": "[Cd+2].[Cl-].[Cl-]", "Potency": "1.23 µM (active) and 611 nM (active)"}
{"smiles": "CCCCCCCCCCCCCN1CC(C)OC(C)C1", "note": "(stereo not given)", "Potency": "inactive"}
{"smiles": "O=[N+]([O-])c1cc(C(F)(F)F)c(Cl)c([N+](=O)[O-])c1Cl", "Potency": "8.63 µM (active)"}
{"smiles": "CC(C)OC(=S)S", "Potency": "27.3 µM (active)"}
{"smiles": "O=CC(Br)(Br)Br", "Potency": "19.3 µM (active)"}
{"smiles": "COc1ccc([N+](=O)[O-])cc1O", "Potency": "inactive"}
{"smiles": "O=C(CCCN1CCC2(CC1)C(=O)NCN2c1ccccc1)c1ccc(F)cc1", "Potency": "23.7 µM (active)"}
{"smiles": "Clc1ccc(-c2ccc(Cl)c(Cl)c2Cl)c(Cl)c1Cl", "Potency": "inactive"}
{"smiles": "Oc1ccc(I)cc1", "Potency": "inactive"}
{"smiles": "CCOP(=S)(OCC)OC(Cl)C(Cl)(Cl)Cl", "note": "(stereo not given)", "Potency": "inactive"}
{"smiles": "c1ccc2c(c1)[nH]c1cnccc12", "Potency": "inactive"}
{"smiles": "COC[C@H](C)N(C(=O)CCl)c1c(C)csc1C", "Potency": "inactive"}
{"smiles": "CC(=O)Nc1ccc2c(c1)Cc1ccccc1-2", "Potency": "inactive"}
{"smiles": "CN(C)C(=S)S", "Potency": "8.81 µM (active) and 857 nM (active) and 12.2 µM (active)"}
{"smiles": "Clc1ccc(C(c2ccc(Cl)cc2)C(Cl)(Cl)Cl)cc1", "Potency": "69.1 µM (active) and inactive"}
{"smiles": "CNC(C)Cc1ccc2c(c1)OCO2", "note": "(stereo not given)", "Potency": "inactive"}
{"smiles": "NC(=O)c1ccc(N)nc1", "Potency": "2.73 µM (active)"}
{"smiles": "CC(C)(C)c1ccc(CSc2cnn(C(C)(C)C)c(=O)c2Cl)cc1", "Potency": "0.0172 µM (active)"}
{"smiles": "CCC(C)c1cc(C(C)(C)C)cc(-n2nc3ccccc3n2)c1O", "note": "(stereo not given)", "Potency": "inactive"}
{"smiles": "Cc1cccc(OP(=O)(Oc2cccc(C)c2)Oc2cccc(C)c2)c1", "Potency": "inactive"}
{"smiles": "CN(C)S(=O)(=O)N(SC(F)(Cl)Cl)c1ccccc1", "Potency": "7.7 µM (active)"}
